Inconclusive results are not listed. Where a call stands in place of a potency, no number is given. Calls of active or inactive are those of the source. Calls come from the whole dose curve; as a rule, active = well fitted inhibition curve with a large enough effect; inconclusive = small, poorly fitted or top-dose-only effect; inactive = no such curve, though single readings can be large or run the other way.

This test concerns Zika virus NS2B-NS3 protease (linked construct). In words: Primary screen NINDS Rhodamine qHTS for Zika virus inhibitors (AID 1347160). Note: nearly all actives have a fitted effect of over 55% in size. As to conditions: purified NS2B-NS3 protease, Rhodamine110 substrate fluorescence; series mostly up to 57.1 µM. The method in brief: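 Purified NS2B-NS3 protease with the NS2B hydrophilic domain joined by a flexible linker (25 nM) in 10 mM Tris-HCl pH 8.0, 0.01% Tween 20, preincubated 15 min at RT with compound; Rhodamine110 peptide substrate 1.5 µM; fluorescence change over 15 min; 4-parameter Hill fit.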
A general note: qHTS replaces the single test concentration by a dilution series.
Turning to `CC(C)=C1CC[C@]23CO[C@H](C2)[C@@](O)(C(=O)O)CCC13` (some centres undefined), the Potency result was “inactive”. Take `C[C@]12CC[C@@H](O)C[C@H]1CC[C@@H]1[C@@H]2CC[C@]2(C)C(=O)CC[C@@H]12`: the Potency entry was “inactive”. On the same count and under the same terms, under `CN1C(=O)c2ccccc2NC(=O)C1Cc1ccccc1` (centres undefined) stands “inactive”; under `COC1CC(O[C@H]2CC[C@]3(C=O)C4CC[C@]5(C)[C@@H](C6=CC(=O)OC6)CC[C@]5(O)[C@@H]4CC[C@]3(O)C2)OC(C)C1O[C@@H]1O[C@H](CO)[C@@H](O)[C@H](O)[C@H]1O` (some centres undefined), “inactive”; under `COC1CC(=O)C23C(=O)NC(CC(C)C)C2C(C)=C(C)C(OO)C3/C=C(\C)CCC(O)C1O` (centres undefined), “inactive”.

In the case of `C/C=C(\C)C(=O)O[C@H]1[C@H](OC(C)=O)[C@]2(CO)[C@H](O)[C@H](O)[C@]3(C)C(=CCC4[C@@]5(C)CC[C@H](O[C@@H]6O[C@H](C(=O)O)[C@@H](O)[C@H](O[C@@H]7OC[C@H](O)[C@H](O[C@@H]8OC[C@H](O)[C@H](O)[C@H]8O)[C@H]7O)[C@H]6O[C@@H]6O[C@H](CO)[C@@H](O)[C@H](O)[C@H]6O)C(C)(C)C5CC[C@]43C)[C@@H]2CC1(C)C` (some centres undefined), the activity change, negative = inhibition was 4.93% [at 10.7 µM] (inactive). In the case of `CCCN1CCO[C@H]2c3cc(O)ccc3OC[C@@H]21`, the Potency result is “inactive”. As for `N#C[C@@H](O[C@@H]1O[C@H](CO[C@@H]2O[C@H](CO)[C@@H](O)[C@H](O)[C@H]2O)[C@@H](O)[C@H](O)[C@H]1O)c1ccccc1`, the Potency entry is “inactive”. In the case of `COc1cc(CCNCc2ccccc2O)c(OC)cc1C#N`, the Potency result was “inactive”.

As for `CCCCCCn1c(=O)c(C(=O)Nc2ccc(C(=O)OCCC)cc2)c(O)c2ccccc21`, the outcome is “inactive [at 10.7 µM]”. Turning to `CN1[C@H]2C[C@H](OC(=O)[C@H](CO)c3ccccc3)C[C@@H]1[C@@H](O)C2`, the Potency entry was “inactive”. With `CN(C)CCc1c[nH]c2ccc(CN3CCN(C)S3(=O)=O)cc12`, the Potency result was “inactive”.

With `CC(CCc1ccc(O)cc1)O[C@@H]1O[C@H](CO[C@H]2OC[C@](O)(CO)[C@H]2O)[C@@H](O)[C@H](O)[C@H]1O` (some centres undefined), the Potency result is “inactive”. Turning to `CCC1NC(=O)C2C(Cl)C(Cl)CN2C(=O)C(C(C)O)NC(=O)CC(c2ccccc2)NC(=O)C(CO)NC1=O` (centres undefined), the Potency result was “inactive”. For `COC(=O)[C@@]12C(=O)C(C)C(=O)[C@]1(C)C(C)=C[C@H]1[C@]3(C=O)CC[C@H](OC(C)=O)C(C)(C)[C@H]3CC[C@@]12C` (some centres undefined), the Potency result is “inactive”. On to `CCN1C[C@]2(COC)[C@H](O)C[C@H](OC)[C@]34[C@@H]5C[C@]6(O)[C@H](OC(=O)c7ccccc7)[C@@H]5[C@@](O)([C@H]([C@H](OC)[C@H]23)[C@@H]14)[C@@H](O)[C@@H]6OC`, for which the Potency entry was “inactive”. As for `COc1cc2c(cc1OC)[C@@]13CCN4CC5=CCO[C@H]6CC(=O)N2[C@H]1[C@H]6[C@H]5C[C@H]43`, the Potency entry was “inactive”. Turning to `COC1=CC(=O)O[C@@H](/C=C/c2ccccc2)C1`, the Potency result was “inactive”. With `C[C@H]1O[C@@H](O[C@H]2C[C@@H](O)[C@]3(CO)C4C(CC[C@]3(O)C2)[C@@]2(O)CC[C@H](C3=CC(=O)OC3)[C@@]2(C)C[C@H]4O)[C@@H](O)[C@@H](O)[C@H]1O` (some centres undefined), the Potency entry is “inactive”.

As for `COC1CC(OC2CCC3(C)C(=CCC4C3CCC3(C)C(C(C)OC5OC(COC6OC(CO)C(O)C(O)C6O)C(O)C(O)C5O)CCC43O)C2)OC(C)C1OC1OC(C)C(O)C(OC)C1O` (centres undefined), the Potency result is “inactive”. Consider `C[C@H](NC(=O)Cc1cc(F)cc(F)c1)C(=O)N[C@@H]1N=C(c2ccccc2)c2ccccc2N(C)C1=O`, for which the Potency result was “inactive”. On to `COC1CC(O[C@H]2CC[C@@]3(C)C(=CCC4C3C(O)[C@@H](O)[C@]3(C)[C@@H](C(C)=O)CC[C@]43O)C2)OC(C)C1OC1CC(OC)C(OC2OC(C)C(O)C(O)C2O)C(C)O1` (some centres undefined), for which the Potency entry was “inactive”. In the case of `CCN1C[C@]2(COC(=O)c3ccccc3N3C(=O)C[C@H](C)C3=O)CC[C@H](OC)[C@@]34[C@@H]5C[C@H]6[C@H](OC)[C@@H]5[C@](O)(C[C@@H]6OC)[C@](O)([C@@H](OC)[C@H]23)[C@@H]14`, the Potency entry was “inactive”. For `OCCCCC#Cc1cncc(OC[C@@H]2CCN2)c1`, the Potency result is “inactive”. Same read-out and setting: under `O=C(N1CCOCC1)N1CCN(c2ccc(Cl)cc2)CC1` stands “inactive”; under `CCC(C)(OC(C)=O)C(=O)O[C@H]1[C@H](OC(C)=O)C[C@@H]2[C@@](C)([C@@H]3C[C@H]4C=CO[C@H]4O3)[C@H](C)C[C@H](OC(C)=O)[C@@]2(COC(C)=O)[C@@]12CO2` (some centres undefined), “inactive”. On to `C=C[C@H]1CN2CC[C@H]1C[C@@H]2[C@@H](O)c1ccnc2ccccc12`, for which the Potency entry was “inactive”. Consider `Cc1cc(C(=O)CN2CCCC2)c(C)n1-c1ccc(F)cc1`, for which the Potency entry was “inactive”. Same read-out and setting: the same measure for `CCOc1ccccc1-n1c(C(C)N2CCN(C(=O)COc3ccc(Cl)cc3)CC2)nc2ccccc2c1=O` (centres undefined): “inactive”; for `C=C(CO)C(=O)O[C@H]1C/C(C)=C/CC/C(CO)=C/[C@H]2OC(=O)C(=C)[C@H]12`: “inactive”. Still for that read-out and setting: the same measure for `CC1=C2C(=O)C3[C@@H](CC=C4C[C@@H](O)CC[C@@]43C)[C@@H]2CC[C@]12O[C@@H]1C[C@H](C)CN[C@H]1[C@H]2C` (some centres undefined): “inactive”; for `O=C(O)c1ccnc2cc(C(OCCN3CCCCC3)c3ccccc3Cl)[nH]c12` (centres undefined): “inactive”.

Take `CN1CCCC1CCOC(c1cc2nccc(C(=O)O)c2[nH]1)c1ccccc1Cl` (centres undefined): the Potency result was “inactive”. In the case of `C[C@@]12C[C@@H](c3ccoc3)OC(=O)C1CC[C@]1(C)[C@H]2[C@H]2C=C[C@]1(O)C(=O)O2` (some centres undefined), the Potency entry is “inactive”.

The record behind these values is PubChem BioAssay (NCATS).
